Rows were chosen to be rich in hits. Some 2.9% of all compounds tested hit in one or more screens of this group.
D3 ag: activates the human D3 dopamine receptor; P35462; D3R DiscoveRx beta-arrestin cells, luminescence, 90 min; max activation, %; 410,000 tested, 0.58% active; in the data active means max activation above about 30%
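Agonist-mode cell screen: cells plated at 1500/well and incubated overnight at 37 °C, then exposed to library compounds for 90 min at 37 °C. Detection reagent was added for 30–60 min at room temperature, and luminescence was read.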
B2AR arrestin: beta2AR (human) beta-arrestin recruitment activity; P07550; 330,000 tested, 0.02% active; beta-arrestin recruitment to beta2AR, cell-based reporter; Potency, µM (highest dose often 46.1 µM), hits mostly activators; active means well fitted activation curve with a large enough effect; inconclusive means small, poorly fitted or top-dose-only effect; further: nearly all actives have a fitted effect of over 65% in size
D3 antag: blocks the human D3 dopamine receptor; P35462; D3R cells, DiscoveRx beta-arrestin luminescence, antagonist mode; hits give low values; max response, negative = inhibition, %; 360,000 tested, 2.5% active; in the data active means max response below about -50%; inconclusive means no clear call, values can overlap the other calls
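Cells expressing the human receptor were seeded at 1500 cells/well, incubated overnight at 37 degrees C in 5% CO2, then exposed to library compounds with dopamine controls for 90 minutes at 37 degrees C before luminescent detection.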
TSHR antagonist: human thyrotropin receptor antagonism | P16473 | TSHR-expressing cells, TSH-stimulated cAMP HTRF, 2 h; hits give low values | activity change, negative = inhibition, % at 11.5 µM | 330,000 tested, 0.2% active | AID 504810;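 active means activity change below a set negative limit, meaning inhibition stronger than a set level, cut at about -70% in these data; inconclusive means activity change between two set negative limits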
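TSHR-expressing cells, 200/well, pre-treated with compound, then stimulated with EC80 TSH (4nM final) for 2 hours at 37 deg C. cAMP measured by competitive HTRF: anti-cAMP cryptate antibody in lysis buffer plus cAMP-d2, read after 30 minutes at room temperature.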
A number is an active result; 0 = inactive; ? = inconclusive; - = no result given; ! = not confirmed by another sample.

SMILES | D3 ag | B2AR arrestin | D3 antag | TSHR antagonist
CC(CN1CCCCC1)NC(=O)c1cc(-c2ccccn2)nc2ccc(Cl)cc12 (centres undefined) | 0 | 0 | 0 | 0
COc1ccccc1N1CCN(C(=O)COc2cc(C)ccc2C)CC1 | 0 | 0 | ? | 0
CCCCOc1cccc(C2c3c(oc4ccccc4c3=O)C(=O)N2c2ccccn2)c1 (centres undefined) | 0 | - | - | -
CCOC(=O)C(=O)/C(C#N)=C/Nc1ccccc1 | 0 | 0 | -57 | 0
CC1Nc2ncnc(N3CCN(c4ccccc4)CC3)c2N(Cc2ccc(Br)cc2)C1=O (centres undefined) | 0 | 0 | -156 | 0
COc1ccc(-n2c(C)cc(/C=C3\C(=O)NN(c4ccccc4)C3=O)c2C)cc1 | 0 | 0 | -58.5 | 0
COc1ccc(-c2noc(C3CC(=O)N(c4ccc(C)c(F)c4)C3)n2)c(OC)c1 (centres undefined) | 0 | - | - | -
CCOC(=O)CCS(=O)(=O)c1nc(-c2ccccc2)cc(C(F)(F)F)n1 | 0 | 0 | -51.0 | ?
C/C(=N\NC(=O)c1cc(C)nc2ccccc12)c1ccncc1 | 0 | 0 | 0 | 0
O=C(Nc1c2c(nn1-c1ccc(F)cc1)CS(=O)(=O)C2)c1ccc(S(=O)(=O)N2CCOCC2)cc1 | 0 | 0 | -64.6 | 0
O=c1c(-c2ccc(Cl)cc2)c(C(F)(F)F)oc2c(CN3CCCCC3)c(O)ccc12 | 0 | - | - | -
COc1ccc2[nH]cc(C(O)CN3CCN(c4ccccc4F)CC3)c2c1 (centres undefined) | 0 | 0 | -63.4 | 0
COc1ccc(CCNCc2ccc(OCc3ccccc3)cc2)cc1 | 0 | 0 | 0 | 0
c1ccc(CCn2nnnc2C(c2cccs2)N2CCN(Cc3ccc4c(c3)OCO4)CC2)cc1 (centres undefined) | 0 | 0 | -67.2 | 0
COc1ccc(F)cc1C(=O)C1CCCN(Cc2cnc(N3CCCC3)s2)C1 (centres undefined) | 0 | 0 | -59 | 0
COC(=O)C1CCN(Cc2ccc(OCCCN3CCN(c4ccc([N+](=O)[O-])cc4)CC3)cc2)CC1 | 0 | 0 | -52 | 0
COc1cccc(OCC(O)CN2CCN(c3ncccn3)CC2)c1 (centres undefined) | 0 | 0 | 0 | 0
Cc1ccccc1N1CCN(CCC(=O)Nc2ccc(F)cc2)CC1 | 0 | 0 | -84 | 0
CCc1ccccc1NC(=O)CN1C(=O)CCSc2ccc(S(=O)(=O)N3CCCC3)cc21 | 0 | - | - | -
OC(C#CCN1CCCCCC1)(c1ccccc1)c1cccnc1 (centres undefined) | 0 | 0 | -64.0 | 0
Cc1ccccc1NC(=O)CN1CCC(n2nnc3ccccc32)CC1 | 0 | 0 | ? | 0
Cc1ccc(OCC(O)CN2CCN(c3ccccn3)CC2)c(C)c1 (centres undefined) | 45.5 | 0 | 0 | 0
Cc1cc(C)c2nc(NNC(=O)c3cc(-c4cccs4)nc4ccccc34)sc2c1 | 0 | 0 | 0 | 0
CC1(c2nc3ccccc3[nH]2)c2ccccc2C(=O)N1Cc1ccccc1 (centres undefined) | 0 | - | -55.3 | -
CCOC(=O)Nc1nnc(/C=C/c2ccc(OC)cc2)s1 | 0 | 0 | -55.5 | 0
SMILES | D3 ag | B2AR arrestin | D3 antag | TSHR antagonist
COc1ccc(NC(=O)c2cc3ccccc3cc2O)cc1 | 0 | 0 | -61 | 0
CCN(Cc1ccccc1)C(=O)c1c(C)oc2ncn(C)c(=O)c12 | 0 | - | - | -
COc1ccccc1N1CCN(CC(O)COCc2cccs2)CC1 (centres undefined) | 0 | 0 | -61.5 | 0
c1ccc(CN2CCN(CCCNc3ccc4nnc(-c5ccccc5)n4n3)CC2)cc1 | 0 | 0 | 0 | 0
COc1ccc(CN2CCc3ccccc3C2)cc1Br | 0 | 0 | -92 | 0
CC(Sc1ccc2nnc(-c3ccc(F)cc3)n2n1)C(=O)O (centres undefined) | 0 | 0 | 0 | 0
COc1cc([N+](=O)[O-])cc(/C=N/NC(=O)Cn2nc(C)cc2C)c1O | 0 | 0 | -60 | 0
CC(C)NC(=O)N1Cc2cc(C(=O)NC3CCCC3)nc(-c3cccc(-c4cccnc4)c3)c2[C@@H]1CCO | 0 | - | 0 | -
COc1ccc(C(CC(=O)Nc2ccc(C)cn2)N2Cc3ccccc3C2=O)cc1OC (centres undefined) | 0 | - | - | -
COc1ccccc1N1CCN(CCN(C(=O)c2ccc(F)cc2)c2ccccn2)CC1 | 0 | 0 | -116.0 | 0
Cc1ccc(OCC(O)CN2CCOCC2)cc1C (centres undefined) | 0 | 0 | 0 | 0
O=C(Cc1csc(Nc2nc(=S)[nH]c3ccccc23)n1)NCc1ccc(Cl)cc1 | 0 | 0 | 0 | 0
Cc1cccc(NC(=S)NC2CCN(Cc3ccccc3)CC2)c1C | 0 | 0 | -53.2 | 0
Cc1cccc(NC(=O)COC(=O)c2ccc3c(=O)n4c(nc3c2)CCC4)c1 | 0 | 0 | 0 | 0
CN(C)/C=C(/C(=O)c1ccc(Cl)cc1Cl)S(=O)(=O)c1ccc(Cl)cc1 | 0 | 0 | 0 | 0
CN(C)c1ccc(/C=C/C=C2/SC(=S)N(c3ccccc3)C2=O)cc1 | 0 | 0 | -67 | 0
CC(C)c1ccc(OCC(O)CN2CCCC2)cc1 (centres undefined) | 0 | 0 | 0 | 0
O=C(CSC1CCCCC1)N1CCN(c2ccccc2)CC1 | 0 | 0 | 0 | 0
CCOc1ccccc1N1CCN(Cc2ccc(OC)c(OC)c2)CC1 | 0 | 0 | 0 | 0
COc1ccccc1OCC(=O)Nc1cc(-c2ccc(C)cc2)no1 | 0 | - | - | -
COC1=C(c2ccccc2)C(=O)c2ccccc2C1=O | 0 | 0 | ? | 0
S=c1[nH]nc(-c2ccc(Cl)cc2)n1/N=C/C=C/c1ccco1 | 0 | 0 | -80 | 0
CCCc1c(-c2cccc(Cl)c2)ncn1Cc1cccc(-c2ccccc2)c1 | 52 | - | 0 | -
COc1ccc(CC(=O)NC(C)c2nnc(SCC(=O)c3ccc(Br)cc3)n2C)cc1 (centres undefined) | 0 | 0 | -56 | 0
CCCCN(C)CCCNC(=O)c1ccc2c(c1)N(CC)C(=O)c1ccccc1S2=O (centres undefined) | 0 | 0 | -83.7 | 0
SMILES | D3 ag | B2AR arrestin | D3 antag | TSHR antagonist
CCN(CC)CCNC(=O)c1cc2c(-c3ccc(Cl)cc3)nn(C)c2s1 | 0 | 0 | ? | 0
Nc1nonc1C(=O)NCCNCc1c(OCc2ccccc2F)ccc2ccccc12 | 0 | 0 | -55 | 0
O=C(NCC1CCCN(Cc2cccc(OCCO)c2)C1)c1ccc(F)cc1 (centres undefined) | 0 | 0 | 0 | 0
O=C1NN=C(c2ccc(Cl)cc2)CC1c1cccc(Cl)c1 (centres undefined) | 0 | 0 | -61 | 0
CC1CCN(CCOCCOc2ccc(Br)cc2Cl)CC1 | 0 | 0 | -75 | 0
CN(Cc1ccccc1)CC(O)COc1ccc(CNCCOc2cccnc2)cc1 (centres undefined) | 61.2 | 0 | 0 | 0
O=C(C=Cc1ccccc1)CC(c1ccccc1)N1CCOCC1 (centres undefined) | 0 | - | -72 | -
COc1ccccc1C1NC=C([N+](=O)[O-])C=C1[N+](=O)[O-] (centres undefined) | 0 | 0 | -62 | 0
OC(COc1ccc2cc(Br)ccc2c1)CN1CCN(c2ccccn2)CC1 (centres undefined) | 227.3 | 0 | 0 | 0
COc1ccc(NC(=S)Nc2ccc3nsnc3c2)cc1 | 0 | 0 | -61.5 | 0
O=C(Nc1nnc(SCc2ccccc2Cl)s1)C1COc2ccccc2O1 (centres undefined) | 0 | 0 | -59 | 0
COc1ccc(Br)cc1CNc1ccc2[nH]c(=O)[nH]c2c1 | 0 | 0 | 0 | 0
COc1ccccc1NS(=O)(=O)c1ccc(O)c(C(=O)OCC(=O)N2c3ccccc3CC2C)c1 (centres undefined) | 0 | 0 | -106 | 0

High-throughput results as filed in PubChem BioAssay.
